High-throughput results as filed in PubChem BioAssay.
AGP1 TOR yeast = modulators of TOR pathway AGP1-GFP in S. cerevisiae | S. cerevisiae AGP1-GFP multiplex flow cytometry, 3 h; GFP as percent of DMSO wells | GFP response vs DMSO, % at 10 µM | 320,000 tested, 0.02% active;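 active = GFP response relative to DMSO above a set limit, near screen average plus 3 SD, cut at about 150% in these data; inconclusive = fewer than 70 cells counted for the yeast strain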;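 also: median GFP channel fluorescence of the gated AGP1 strain per well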
Efflux pump mplx = blocks antifungal efflux pumps in multiplex yeast assay; S. cerevisiae Candida pump triplex, Nile Red efflux; inhibition, % at 10 µM; 330,000 tested, 0.44% active; AID 485275;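 active = plate passing quality check with inhibition over a set limit, or well fluorescence over plate mean plus 4 SD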;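 also: Nile Red retained in pooled yeast measured as flow cytometry median fluorescence; higher means more Nile Red kept so more efflux inhibition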
RPL19A-GFP yeast = yeast TOR pathway RPL19A-GFP modulation | S. cerevisiae RPL19A-GFP strain, flow cytometry, 3 h; stronger effect = lower value | percent response vs DMSO, % at 10 µM | 330,000 tested, 0.3% active;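 active = percent response vs DMSO below 50%; inconclusive = fewer than 70 events counted for the yeast strain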;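 also: median channel GFP fluorescence of the barcoded RPL19A-GFP strain; lower means less RPL19A-GFP as with rapamycin TOR inhibition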
MEP2-GFP yeast = yeast TOR pathway MEP2-GFP modulation; S. cerevisiae MEP2-GFP strain, flow cytometry GFP, 3 h; 100% = DMSO control level; GFP response vs DMSO, % at 10 µM; 330,000 tested, 0.51% active;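 active = GFP response versus DMSO above a set limit, roughly screen mean plus 3 SD, cut at about 180% in these data; inconclusive = fewer than 70 cells counted for a yeast strain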;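 also: median GFP fluorescence of the barcode-gated MEP2-GFP cells per well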
CIT2 TOR yeast = modulators of TOR pathway CIT2-GFP in S. cerevisiae. GFP response vs DMSO, % at 10 µM. AID 2029. S. cerevisiae CIT2-GFP strain, flow cytometry, 3 h; 100 means same as DMSO wells. 320,000 tested, 0.065% active;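 active = GFP response relative to DMSO above a set limit, near the screen mean plus 3 SD, cut at about 150% in these data; inconclusive = Fewer than 70 cells measured for a yeast strain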;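 also: ratio of well median GFP fluorescence to mean of DMSO wells on the plate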
LAP4-GFP MLPCN = alters LAP4-GFP fluorescence in TOR pathway yeast screen; S. cerevisiae LAP4-GFP multiplex, flow cytometry GFP, 3 h; median GFP as percent of DMSO wells; GFP response vs DMSO, % at 10 µM; 320,000 tested, 0.34% active;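 active = GFP response vs DMSO above a set limit, about the screen mean plus 3 SD, cut at about 150% in these data; inconclusive = under 70 cell events counted for the yeast strain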
Of the large screens only hits and unclear results are named; the others gave an inactive call; [ ] = another dose, or the depositor's remark. A selection: hits, their analogues and other compounds. The true share with any hit is near 1.3%.

C=CCN1C(=O)C2C(C(=O)NC)C3(C)C=CC2(O3)C1C(=O)NCc1ccc(OC)cc1 (configuration not stated)	AGP1 TOR yeast inconclusive, MEP2-GFP yeast 519[may fluoresce violet], CIT2 TOR yeast inconclusive
CCC(C)N1C(=O)/C(=C/c2c(NCCCOC(C)C)nc3c(C)cccn3c2=O)SC1=S (configuration not stated)	Efflux pump mplx 0.8
Cn1ccnc1SCC(=O)Nc1ccc2nc(SCC(=O)NC3CC3)sc2c1	AGP1 TOR yeast inconclusive, MEP2-GFP yeast 280.3[may fluoresce violet], CIT2 TOR yeast inconclusive (no result: RPL19A-GFP yeast)
CCN(CC(O)Cn1c2ccccc2c2ccccc21)S(=O)(=O)c1ccc(F)cc1 (configuration not stated)	LAP4-GFP MLPCN 153.0
CC1CCN(S(=O)(=O)c2ccc3c(c2)N(CC(=O)NCCCN2C(C)CCCC2C)C(=O)CO3)CC1 (configuration not stated)	none
Cc1c(C)c2ccc(OCC(=O)NCCN3CCOCC3)c(C)c2oc1=O	none
CCOCCCN(C)C1CCN(C(=O)c2oc3ccccc3c2NC(=O)c2ccc([N+](=O)[O-])cc2)CC1	none
O=C(CCN1C(=O)C2CC=C(Cl)CC2C1=O)NCc1ccco1 (configuration not stated)	none
CCOC(=O)CN1CC23C=CC(O2)C(C(=O)Nc2cc(OC)ccc2OC)C3C1=O (configuration not stated)	Efflux pump mplx 0.9
Cc1cc(C)c(S(=O)(=O)Nc2nccs2)c(C)c1	none
CC(C(=O)N1c2ccccc2CC1C)N1CCN(S(=O)(=O)c2ccccc2F)CC1 (configuration not stated)	none
CCCCCN(C(=O)CCC(=O)OCC(=O)N1C(C)CCCC1C)c1c(N)n(CCCC)c(=O)[nH]c1=O (configuration not stated)	none
O=C(CSc1cn[nH]n1)Nc1ccc(Cl)cc1Cl	AGP1 TOR yeast inconclusive, MEP2-GFP yeast 239[may fluoresce violet], CIT2 TOR yeast inconclusive
O/N=C/c1cc(Br)cs1	none
NC(=O)c1cc2ccc(O)cc2oc1=NCc1ccccc1	RPL19A-GFP yeast 47[may fluoresce violet], CIT2 TOR yeast inconclusive (no result: AGP1 TOR yeast)
Nc1ccc(-c2nc3ccc(N)cc3s2)cc1	MEP2-GFP yeast 290[may fluoresce violet], CIT2 TOR yeast inconclusive
O=C(NC(=S)Nc1ccc2oc(-c3cccnc3)nc2c1)c1cccc(Cl)c1	MEP2-GFP yeast 226.5[may fluoresce violet], CIT2 TOR yeast inconclusive (no result: AGP1 TOR yeast)
CCc1c(C)c2cc(Cl)c(O)c(CN(C)C)c2oc1=O	MEP2-GFP yeast 193
COc1ccccc1NC(=O)c1nc[nH]c1C(=O)Nc1ccccc1OC	RPL19A-GFP yeast 42[may fluoresce violet], MEP2-GFP yeast 558[may fluoresce violet], CIT2 TOR yeast inconclusive (no result: AGP1 TOR yeast)
COc1cc([N+](=O)[O-])cc(/C=C2/SC(=S)N(Cc3ccccc3)C2=O)c1O	Efflux pump mplx 3.0
CC1CC(C)(C)CC2(C1)NC(=O)N(CC(=O)N(C)Cc1nc3ccccc3c(=O)[nH]1)C2=O (configuration not stated)	none
N#Cc1ccc(OCc2nnc(SCC(=O)N3CCCc4ccccc43)n2-c2ccccc2)cc1	none (no result: LAP4-GFP MLPCN)
Cc1[nH]c2ccccc2c1CN1CCC(CO)(Cc2ccccc2)CC1	RPL19A-GFP yeast 42[may fluoresce violet], CIT2 TOR yeast inconclusive
CCc1nnc(SCC(=O)NCCC2=CCCCC2)nc1CC	none
Nc1ccc(-c2c3ccc(=O)cc-3oc3cc(O)ccc23)cc1C(=O)O	LAP4-GFP MLPCN 157.4
Cc1nnc(N=c2ssnc2Cl)o1	none
CC(C)CNC(=O)c1nc(-c2ccccc2)n(-c2ccccc2)n1	AGP1 TOR yeast inconclusive, RPL19A-GFP yeast 20[may fluoresce violet], MEP2-GFP yeast 515[may fluoresce violet], CIT2 TOR yeast inconclusive
O=c1c2c3nc4ccccc4nc3n(CC3CCCO3)c2ncn1CCc1ccccc1 (configuration not stated)	none
CC(C)(C)NC(=O)CSCc1c(Cl)cccc1Cl	none
CC(C)(C)N(Cc1ccccc1)C(=O)COC(=O)CNS(=O)(=O)c1ccc2ccccc2c1	none
Cc1ccc2c(NC(=O)c3ccco3)cccc2n1	none
O=C(COc1ccc(-c2nnco2)cc1)Nc1cc([N+](=O)[O-])ccc1F	none
CC1CCN(c2ccc(-c3cccc(NC(=O)C(F)(F)F)c3)nn2)CC1	AGP1 TOR yeast inconclusive, RPL19A-GFP yeast 48.1[may fluoresce violet], MEP2-GFP yeast 522.0[may fluoresce violet], CIT2 TOR yeast inconclusive
O=C(NC(Cc1ccccc1)C(=O)O)/C(=C/c1ccc(Cl)cc1)NC(=O)c1ccccc1 (configuration not stated)	none
Oc1ccc(-c2csc(-c3ccccc3)n2)cc1O	LAP4-GFP MLPCN 206
S=C(Nc1ccc(Cl)cc1)Nc1ccc2cn[nH]c2c1	LAP4-GFP MLPCN 169
O=C(c1ccoc1)N1CCC2(CC1)Oc1ccc(F)cc1C(=O)C21CC(c2cccnc2)=NO1 (configuration not stated)	none
CC1CCN(S(=O)(=O)c2cccc(C(=O)Nc3nccs3)c2)CC1	MEP2-GFP yeast 214, CIT2 TOR yeast 152, LAP4-GFP MLPCN 166
O=C(c1cc(-c2cccc(Cl)c2)on1)N1CCc2ccccc2C1	CIT2 TOR yeast 166.3
O=C(COc1ccccc1)N(Cc1cccc(F)c1)C1CCS(=O)(=O)C1 (configuration not stated)	RPL19A-GFP yeast 44[may fluoresce violet], CIT2 TOR yeast inconclusive
NC(=O)CSCc1c(Cl)cccc1Cl	MEP2-GFP yeast 217
Cc1ccn2cc(CCNS(=O)(=O)c3ccc(F)c(C(F)(F)F)c3)nc2c1	none
CCOC(=O)C1=CNS(=O)(=O)NC1c1ccc(C(F)(F)F)cc1 (configuration not stated)	none (no result: AGP1 TOR yeast, RPL19A-GFP yeast, MEP2-GFP yeast, CIT2 TOR yeast, LAP4-GFP MLPCN)
Cn1c(=O)oc2cc(S(=O)(=O)N3CCCC(C(=O)Nc4nccs4)C3)ccc21 (configuration not stated)	none
O=C(NCCN1CCOCC1)c1ccc(CS(=O)(=O)Cc2ccccc2F)o1	MEP2-GFP yeast 192
Cc1ccc(OCCC(=O)OCC(=O)Nc2ccc3c(c2)OCO3)cc1	none
O=C(CSc1cn[nH]n1)Nc1ccccc1F	none
CC(=O)c1cccc(NC(=O)N2CCC(NC(=O)C3CCCCC3)CC2)c1	none
c1ccc(-c2sc3ccccc3c2-c2ccc(OCCN3CCCC3)cc2)cc1	none
O=C1/C(=C\c2cccs2)SC(=S)N1C1CCS(=O)(=O)C1 (configuration not stated)	AGP1 TOR yeast inconclusive, RPL19A-GFP yeast 12.9[may fluoresce violet], MEP2-GFP yeast inconclusive, CIT2 TOR yeast inconclusive, LAP4-GFP MLPCN inconclusive
COCc1cc(C)n(CC(=O)Nc2ccccc2OC)c(=O)c1C#N	AGP1 TOR yeast inconclusive, RPL19A-GFP yeast 47.8[may fluoresce violet], MEP2-GFP yeast 571.1[may fluoresce violet], CIT2 TOR yeast inconclusive
O=S(=O)(c1cccc(Br)c1)N1CCN(c2ccnc3cc(Cl)ccc23)CC1	CIT2 TOR yeast 174[may fluoresce green]
CCOc1ccccc1-c1noc(CCC(=O)Nc2cccnc2)n1	MEP2-GFP yeast 223
